This is a sample that favours compounds with a hit; in the whole collection about 9.2% have one here.
FLuc counter: firefly luciferase modulation, counter-screen for miR-21 project | purified FLuc, Km substrates, luminescence inhibition | Potency, µM (series often up to 57.5 µM), hits mostly inhibitors | 360,000 tested, 6.9% active | AID 588342; also: nearly all actives have a fitted effect of over 55% in size
Target sequence (P08659 whole entry, looked up): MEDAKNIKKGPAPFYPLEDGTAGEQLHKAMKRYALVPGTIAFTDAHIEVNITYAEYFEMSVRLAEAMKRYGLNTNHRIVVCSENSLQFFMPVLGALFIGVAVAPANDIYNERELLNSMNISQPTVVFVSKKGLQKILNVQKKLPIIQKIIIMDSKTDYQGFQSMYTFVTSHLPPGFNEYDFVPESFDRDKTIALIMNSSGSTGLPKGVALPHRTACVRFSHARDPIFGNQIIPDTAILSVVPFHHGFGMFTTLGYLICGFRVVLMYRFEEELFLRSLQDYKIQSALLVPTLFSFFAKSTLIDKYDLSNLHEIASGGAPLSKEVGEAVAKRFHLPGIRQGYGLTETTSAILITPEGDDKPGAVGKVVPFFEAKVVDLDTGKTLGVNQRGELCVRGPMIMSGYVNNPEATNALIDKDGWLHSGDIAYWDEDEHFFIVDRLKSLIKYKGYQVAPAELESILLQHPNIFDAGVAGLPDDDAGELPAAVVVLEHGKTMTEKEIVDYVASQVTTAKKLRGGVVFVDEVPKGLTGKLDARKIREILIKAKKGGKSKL
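Biochemical qHTS of compounds, final roughly 60 µM downward over six points, against 10 nM purified firefly luciferase using Km concentrations of substrates (10 uM D-luciferin, 10 uM ATP) in Tris acetate pH 7.5 buffer; luminescence output.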
ELG1 repair inh: ELG1-dependent DNA repair inhibition; 330,000 tested, 2.3% active; HEK293T ELG1-luciferase reporter, luminescence, 16 h; DNA damage induced by 5-fluorouridine; Potency, µM (doses to about 46.1 µM), actives largely listed as inhibitors; also: nearly all actives have a fitted effect of over 55% in size
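Luminescence from the luciferase reporter, measured 30 min after ONE-Glo reagent at room temperature, was the read-out. Beforehand, 2,000 cells per well were exposed for 16 hr at 37 °C to 5-fluorouridine together with compound or vehicle.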
Rab9 promoter act: Rab9 promoter activation | Potency, µM (doses to about 9.22 µM), actives largely listed as activators | 320,000 tested, 2.8% active | Huh7 Rab9 promoter-luciferase reporter, luminescence, 24 h | AID 485297; also: nearly all actives have a fitted effect of over 60% in size
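Stable Rab9-luc Huh7, 1500 cells/well, 2 h settle; cmpd in DMSO, 24 h, 37 °C/5% CO2; luciferase reagent 10 min RT; luminescence.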
NPC1 prom act: NPC1 promoter activation. Huh7 NPC1 promoter luciferase reporter, 24 h. Potency, µM (top dose mostly 9.22 µM), actives largely listed as activators. 320,000 tested, 2.4% active; also: nearly all actives have a fitted effect of over 60% in size
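Stable NPC1-promoter luciferase Huh7 line; cpd (DMSO) 24 h, 37 °C, 5% CO2; Amplite luciferase reagent 10 min RT; luminescence readout. qHTS format.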
ELG1 genotox: genotoxicity induction in ELG1-luciferase HEK293T cells. HEK293T ELG1-luciferase reporter, luminescence, 16 h. Potency, µM (series often up to 46 µM), actives largely listed as activators. 330,000 tested, 1.3% active; also: nearly all actives have a fitted effect of over 60% in size
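HEK293T cells expressing luciferase-tagged ELG1 were exposed to compound or DMSO vehicle for 16 hr at 37 °C and 5% CO2. Luciferase activity was then measured with ONE-Glo after 30 min at room temperature.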
SMN2 splice up: increases expression of the SMN2 splice variant | AID 1458 | HEK293 SMN2-luciferase splicing reporter, luminescence, 30-36 h | Potency, µM (top dose mostly 46.1 µM), actives largely listed as activators | 210,000 tested, 2.8% active; also: nearly all actives have a fitted effect of over 55% in size
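HEK293 cells carry an SMN2 […]–luciferase reporter in which exon 7 inclusion puts luciferase in frame. Cells were plated 10-12 h before compound addition, then incubated 30-36 h at 37C. ONE-Glo luminescence was read; sodium butyrate at 4.5 mM final served as control.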
Numbers stand for hits; n = inactive; u = inconclusive; x = not tested or not shown; [ ] = remark or other dose. Calls follow the shape of the dose curve; as a rule, active = well fitted curve in the direction sought with a large enough effect; inconclusive = small, poorly fitted or top-dose-only effect, or another doubt; inactive = no such curve, though single readings can be large; an effect the other way counts as inactive or inconclusive.

SMILES | FLuc counter | ELG1 repair inh | Rab9 promoter act | NPC1 prom act | ELG1 genotox | SMN2 splice up
OC(COCC1COc2ccccc2O1)CN1CCN(c2ccccc2F)CC1 (centres undefined) | n | n | n | n | n | n
Cn1c(=O)c2c(nc(CN3CCN(Cc4ccccc4)CC3)n2Cc2cccc(Cl)c2)n(C)c1=O | n | 11.6µM | n | n | n | n
C=C(C)COc1ccc(-c2nc(N)ncc2Oc2ccccc2OC)c(O)c1 | 21µM | n | n | n | n | n
COc1ccc(Nc2nc(-c3sc(NC(C)=O)nc3C)cs2)cc1 | u | u | n | n | n | n
CC(C)c1ccc(C(C)NCCS(=O)(=O)c2ccc(Cl)cc2)cc1 (centres undefined) | n | n | n | n | n | x
CC(=O)c1cccc(NC(=O)c2cnn3ccccc23)c1 | 12µM | u | 3.16µM | 5.01µM | 11.6µM | x
CC(C)c1c(O)c2c(n(-c3ccccc3)c1=O)CCCC2 | n | n | n | n | n | n
CCCCN1c2ccccc2N(CCCO)c2cc(C)nnc21 | 12µM | n | n | n | n | n
COc1ccc(-n2c(-c3ccc(Br)cc3)c[n+]3c2CCc2ccccc2-3)cc1 | n | u | n | n | n | n
CCc1cc2c(cc3c(=O)n(CCCC(=O)NCc4ccccc4Cl)nc(CC)n32)s1 | n | x | x | x | x | n
CC1CCc2nc(NC(=O)CN3CCN(Cc4ccc5c(c4)OCO5)CC3)sc2C1 (centres undefined) | n | 11.6µM | n | n | n | n
Nc1ccc2c(c1)nc(Cc1ccccc1)n2CCO | n | u | n | n | n | x
O=C(NC(=S)Nc1ncc(Br)cc1Br)c1cncc(Br)c1 | u | x | x | x | x | n
Cc1ccccc1C(=O)c1c[nH]c(C(=O)N2CCN(c3ccccc3F)CC2)c1 | n | 23.1µM | n | n | n | n
O=[N+]([O-])c1ccc(Cl)c(S(=O)(=O)Nc2ccc(-c3ccc(N4CCOCC4)nn3)cc2)c1 | 15µM | u | n | n | n | x
Cc1ccc2nc(Cl)c(C3CC(c4cccs4)=NN3C(=O)CCCC(=O)O)cc2c1 (centres undefined) | n | n | n | n | n | n
O=c1c2ccccc2nc2c3ccccc3cnn12 | u | u | 2.2µM | u | u | u
Cc1c(NC(=S)N/N=C/c2cc([N+](=O)[O-])ccc2O)c(=O)n(-c2ccccc2)n1C | 27µM | u | n | n | n | x
Cc1csc(NC(=O)c2cccc(S(=O)(=O)N3CCN(C)CC3)c2)n1 | n | u | n | n | n | n
CS(=O)(=O)c1ccccc1-c1nnc(NC(=O)c2ccco2)o1 | n | n | n | n | n | x
Cc1cc(NC(=O)CCCN2C(=O)/C(=C/c3ccccc3Cl)SC2=S)no1 | n | u | n | n | n | x
CCc1ccc(OC(=O)c2cncc(Br)c2)cc1 | 6.01µM | n | n[1.84 µM] | n | n | x
CNC(=S)Nc1cccc(C(=O)OC)c1 | n | u | 2µM | 3.5µM | n | x
COc1ccc(-c2nnc(SCC(=O)/C(C#N)=C(\C)N)o2)cc1 | 0.95µM | u | n | 0.71µM | 1µM | 4.5µM
O=C1CCN(S(=O)(=O)c2ccc(Br)cc2)CCN1 | n | n | n | n | n | n
SMILES | FLuc counter | ELG1 repair inh | Rab9 promoter act | NPC1 prom act | ELG1 genotox | SMN2 splice up
O=C(Nc1cccc([N+](=O)[O-])c1)Nc1ccc2c(c1)OCCO2 | 2.7µM | u | 1.8µM | u | u | 11µM
CCOc1ccccc1NC(=O)COc1cccc2c(=O)n(CCOC)ccc12 | n | x | x | x | x | x
O=C(O)C1CC(c2ccccc2)=Nc2ccccc2S1 (centres undefined) | 17µM | u | u | u | u | x
C1=C(c2ccc(-c3ccccc3)cc2)Nc2ncnn2C1c1ccco1 (centres undefined) | 21.3µM | u | 3.16µM | 2.82µM | n | n
c1ccc(Oc2nc(N3CCOCC3)nc(N3CCOCC3)n2)cc1 | n | u | n | n | n | n
CCOc1ccc(NC(=O)Nc2cccc(C(=O)O)c2)cc1 | 0.0269µM | u | 0.0891µM | u | n | 2µM
c1ccc(Oc2cc(-n3cccn3)ncn2)cc1 | 12µM | u | 3.2µM | u | 8.2µM | 22µM
CCOC(=O)c1sc(NC(=O)c2cccs2)nc1C | 2.4µM | u | u | u | u | u
Cc1ccc(S(=O)(=O)N2C[C@@H]3CCCC[C@@H]3[C@@H](C)[C@H]2CC(=O)c2ccccc2)cc1 | x | n | x | x | n | x
C=CCSc1nc2ccccc2c(=O)[nH]1 | n | n | n | n | n | n
COc1ccc(NC(=S)NC(=O)/C=C/c2ccccc2)cc1 | n | n | n | n | n | x
CCOC(=O)CSc1nc(C)c(C(=O)OCC)s1 | n | n | n | n | n | n
CCN(CC)c1ccc(CN2CCC(C(=O)NCc3ccc(C)cc3)CC2)cc1 | 23.9µM | u | n | n | n | x
COc1cccc(/C=C/c2ccc3cccc(O)c3n2)c1 | 1.51µM | u | n | u | 23.1µM | x
Oc1ccc(/C=N/Nc2nccnc2Cl)cc1 | 11µM | u | 3.2µM | 4µM | 12µM | u
COc1ccccc1CCn1c(=O)c(-c2ccccc2)nc2cncnc21 | x | x | x | x | x | n
Nc1ccc(-c2nc3c(Cl)cc(N)cc3[nH]2)cc1 | 21µM | n | n | n | n | n
Cc1ccc(-n2ncc3c(NC4CCCC4)ncnc32)cc1 | 0.379µM | x | x | x | x | x
O=C(/C=C/c1ccc(O)c(O)c1)NC(=O)c1ccccc1O | 9.53µM | u | n | u | u | 31.6µM
CC1CCN(C(=O)c2cc(-c3ccco3)on2)CC1 | 13.5µM | u | 2.82µM | 1.78µM | 16.4µM | x
CC(C)C=O | x | x | x | x | x | n
CCn1c(C(=O)NCc2ccc(F)cc2)cc2oc3ccccc3c21 | n | x | x | x | x | u
Cc1ccc(S(=O)(=O)Nc2nc(C)c(C(=O)N/N=C/c3ccccc3)s2)cc1 | 6µM | n | n | n | n | n
COc1ccccc1Nc1nnc(SCC(=O)N2CCCC2=O)s1 | 9.53µM | n | n | n | n | n
CCNC(=O)c1ccc(CSc2nc3ccccc3s2)cc1 | 5.4µM | n | n | n | n | x
SMILES | FLuc counter | ELG1 repair inh | Rab9 promoter act | NPC1 prom act | ELG1 genotox | SMN2 splice up
CCN(CC)CCCNC(=O)C1CCN(S(C)(=O)=O)CC1 | n | x | x | x | x | x
CC1Cc2ccccc2N1C1=CC(=O)CCC1 (centres undefined) | n | n | n | n | n | n
Cc1cc(NC(=O)c2nn(C)c(C)c2[N+](=O)[O-])no1 | n | n | n | n | n | n
O=C(CC1CC2CCC1C2)OCC(=O)c1c[nH]c2ccccc12 (centres undefined) | 15µM | u | n | n | n | n
COc1ccc(OC)c(/C=C/C(=O)c2ccc(Cl)cc2)c1 | 11µM | n | n | n | n | n
Nc1cccc(CCc2ccncc2)c1 | n | n | n | n | n | x
O=C1OC(N2C(=O)CC[C@H]2C(=O)Nc2ccc(Br)cc2F)c2ccccc21 (some centres undefined) | n | n | n | n | n | x
CCOC(=O)c1c(C)oc2c(Cl)cc(NS(=O)(=O)c3ccc(Cl)c(C)c3)cc12 | u | x | x | x | x | n
CCOc1cccc(/C=N/NC(=O)c2cc(-c3cccn3C)n[nH]2)c1O | 15µM | u | n | n | u | x

Bioassay records from PubChem BioAssay.
